Compound activity (PubChem BioAssay)
D3 antag = D3 dopamine receptor (human) antagonism. AID 652054. P35462. hit rate 2.5% among 360,000. max response, negative = inhibition, %. D3R cells, DiscoveRx beta-arrestin luminescence, antagonist mode; hits give low values; in the data active means max response below about -50%; inconclusive means no clear call, values can overlap the other calls; further: on the % scale 0 is the no-effect control and ±100 the full control effect
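Cells plated overnight at 1500 cells/well, then exposed to library compounds with dopamine controls for 90 minutes at 37 degrees C. DiscoveRx reagent added for 30–60 minutes at room temperature; luminescence read, quantitative HTS format.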
D3 ag = D3 dopamine receptor (human) agonism; D3R DiscoveRx beta-arrestin cells, luminescence, 90 min; max activation, %; hit rate 0.58% among 410,000; AID 652048; in the data active means max activation above about 30%; further: 0% is about no effect
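Cells at 1500/well, incubated overnight, then treated with pinned compounds (dopamine as control) for 90 min at 37 degrees C. DiscoveRx reagent added for 30 - 60 minutes at room temperature; luminescence read.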
PI5P4K alpha inh = PI5P4K alpha (human) kinase inhibition; P48426; PI5P4Kalpha enzyme, ADP-Glo luminescence, 60 min; hits give low values; max response, %; hit rate 1.2% among 330,000; AID 652105; active means max response of -50% or lower; inconclusive means between -30% and -50%; inactive means -30% or higher; further: value at the top dose of about 77 µM; on the % scale 0 is the no-effect control and ±100 the full control effect
Target sequence (P48426 whole entry, looked up): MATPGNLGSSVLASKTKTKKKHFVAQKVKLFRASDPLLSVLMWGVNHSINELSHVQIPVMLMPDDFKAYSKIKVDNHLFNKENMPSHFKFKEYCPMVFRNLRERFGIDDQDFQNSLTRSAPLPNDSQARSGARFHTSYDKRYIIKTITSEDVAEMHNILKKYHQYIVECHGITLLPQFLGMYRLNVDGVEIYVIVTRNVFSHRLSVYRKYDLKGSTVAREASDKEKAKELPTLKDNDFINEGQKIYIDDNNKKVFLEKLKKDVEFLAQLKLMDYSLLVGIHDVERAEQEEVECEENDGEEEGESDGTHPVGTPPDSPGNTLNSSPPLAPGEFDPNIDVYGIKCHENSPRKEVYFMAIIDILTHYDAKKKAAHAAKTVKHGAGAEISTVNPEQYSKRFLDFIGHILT
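PI5P4Kalpha ADP-Glo assay; 5 microM ATP final; 60 min RT reaction; HEPES pH 7.4/EGTA/CHAPS, 5% DMSO; controls lacking substrate or enzyme; luminescent end-point.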
LDHA block = inhibitors of human lactate dehydrogenase A | P00338 | purified LDHA, NADH/diaphorase-resazurin fluorescence; hits give low values | activity change, % (values are at about 110 or 230 µM) | hit rate 0.15% among 480,000; in the data active means activity change below about -30%; inconclusive means mostly about -25% to -30%;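 further: plate controls were DMSO wells for no effect and wells without enzyme for full effect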
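Resorufin fluorescence (ex540/em590), read at 0 and 20 min after diaphorase/resazurin addition, reports the NADH left after a 5 min room-temperature reaction of 2 nM human LDH5 with 0.06 mM NADH and 0.2 mM pyruvate.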
PI4K2A inh = blocks human PI4K2A kinase activity; Q9BTU6; purified PI4K2A, ADP-Glo luminescence, 1 h; hits give low values; activity change, negative = inhibition, % at 76.9 µM; hit rate 0.13% among 420,000; AID 1346378; in the data active means activity change below about -50%; inconclusive means mostly about -30% to -49%;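 further: -100% = wells without enzyme as full effect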
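ADP-Glo luminescence measured ADP generated by PI4K2A enzyme (4 ug/mL before mixing) with 1.2 mM PI substrate (pre-mix) and 300 microM ATP (pre-mix). Tris pH7.5 buffer with MgCl2, Triton X-100; 1 h reaction at ambient temperature.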
* = called active by the depositor; ? = inconclusive; . = no result given. The list is not random: actives were taken first. Their share in the collection is about 3.3%.

SMILES | D3 antag | D3 ag | PI5P4K alpha inh | LDHA block | PI4K2A inh
O=c1c(O)c(-c2ccc(O)cc2O)oc2cc(O)cc(O)c12 | . | . | . | 8 | -67*
CCOc1ccc(NC(=O)CSc2nc3ccsc3c(=O)n2CCCCC(=O)O)cc1 | 24 | 4 | -65* | -2 | -8
COCCn1c(C)cc(C2=NNC(=Nc3ccccc3)SC2)c1C | -58* | 1 | ? | 10 | -52*
CC1(C)CC(=O)c2cc(C(=O)Nc3ccc(Br)cc3)c(=O)n(-c3ccc(Cl)cc3)c2C1 | . | 52* | . | -4 | 1
Cc1cc(C)c2c(-n3cccc3)c(C(=O)NNS(=O)(=O)c3ccccc3)sc2n1 | -55* | -2 | ? | 1 | 4
CCCn1c(SCC(=O)c2cc(C)n(-c3cc(C)on3)c2C)n[nH]c1=O | 11 | 31* | 1 | -1 | 1
N#Cc1ccc(C23CC4(C2)[C@H](CN(CC2CCCCC2)[C@@H]4c2ccccc2)C3c2ccc(Cl)nc2)cc1 (stereo not given in full) | -72* | 17 | -5 | 1 | 0
CC(=O)Nc1ccc(N2C(=O)C/C(=C/c3cn(C)c4ccccc34)C2=O)cc1 | . | . | . | -2 | .
COc1ccc(Br)cc1CN1CCN(C(=O)c2ccc(OC)c(OC)c2)CC1 | -20 | -18 | 1 | -22 | 2
COc1ccc2c(c1)Cc1sc(NC(=O)c3cccc(C)c3)nc1-2 | . | -13 | . | 27 | -54*
CCc1ccc(C2C(C#N)=C(N)SC(N)=C2C#N)cc1 | -16 | -8 | . | 12 | 27
Cc1oc(-c2ccccc2)cc1C(=O)NC1CCN(Cc2ccccc2)CC1 | -82* | -46 | 2 | 1 | 1
COc1ccc(-c2cnc(N)n2CC2CCCO2)cc1 (stereo not given) | ? | -13 | 17 | 3 | 3
O=C(c1ccc(Cl)c(Cl)c1)N1CCN(c2ccccn2)CC1 | -11 | 1 | 1 | -8 | -2
O=C(COC(=O)c1c(Cl)cccc1Cl)NCc1ccc2c(c1)OCO2 | . | . | . | 8 | .
CCOC(=O)/C=C(\C)Sc1cc(=O)oc2ccccc12 | -25 | 0 | -2 | -5 | 1
CCCNCC1COc2ccccc2O1 (stereo not given) | -70* | -44 | . | -8 | -4
CCOC(=O)c1c(-c2cccc([N+](=O)[O-])c2)csc1N | 14 | 9 | -5 | 2 | -2
CCN1CCCC1CNC(=O)c1ccccc1Cl (stereo not given) | -25 | -24 | 5 | 1 | -2
COc1ccc(C(=O)CSc2nc(-c3ccccn3)nc(C)c2Cl)cc1 | -60* | -18 | 6 | -3 | -6
CCC(=O)Nc1ccc(C(=O)Cn2ncc(Cl)c(Cl)c2=O)cc1 | ? | -9 | -56* | -3 | -15
O=C(c1noc2c1CCCCC2)N1CCN(c2cccc(C(F)(F)F)c2)CC1 | . | 52* | . | -6 | -3
Cc1cc(C)n2c(=S)[nH]nc2n1 | -13 | 0 | -76* | -4 | -3
Cc1cccnc1C(NC(=O)C1CCN(Cc2ccc(Cl)cc2)CC1)c1ccc(F)cc1 (stereo not given) | 0 | -17 | 0 | -7 | 2
COc1cc(-c2nc3cnccn3c2Nc2ccc(C(C)C)cc2)ccc1O | 50 | 20 | . | -4 | -1
SMILES | D3 antag | D3 ag | PI5P4K alpha inh | LDHA block | PI4K2A inh
O=C(C(=Cc1ccccc1)CN1CCCCC1)c1ccccc1 | -91* | -23 | 0 | -1 | 15
O=C(COc1c(I)cc(Cl)c2cccnc12)N1CCC1 | . | . | . | 13 | .
O=C(O)C(=O)/C(=C/c1cccs1)c1ccc2ccccc2n1 | . | . | . | -5 | .
O=C1NC(=Nc2ccccc2)S/C1=C\C=C\c1ccco1 | -18 | -2 | -94* | 3 | ?
CC(C)[C@@H](C(=O)NCC1CCC(C(=O)O)CC1)n1nnc2ccccc2c1=O (stereo not given in full) | -57* | -4 | -3 | -7 | -11
COc1ccc(C2=NO[C@@](CC(=O)O)(C(=O)Nc3ccc(C(C)=O)cc3)C2)cc1 | . | . | . | 7 | .
O=C(Nc1ccc2ccccc2c1)N1CCCN(CCOc2ccccc2)CC1 | -78* | 2 | 8 | 4 | 4
CCS(=O)(=O)c1nc(S(=O)(=O)c2ccc(Cl)cc2)c(N2CCN(CCO)CC2)s1 | -18 | -14 | 0 | -2 | 2
CCN1CCC2(CC1)N=C(SCC(=O)Nc1ccc(F)cc1)C(c1ccc(C)cc1)=N2 | . | . | . | -1 | .
O=C(CCC1CCCC1)OCC(=O)c1ccc2c(c1)OCO2 | . | . | . | 6 | .
COc1ccc(-c2nc(S(=O)(=O)c3ccccc3)c(NCCCN3CCOCC3)o2)cc1 | -57* | -5 | -2 | 0 | 5
CN(CC(=O)NC(C)(C)C)C(=O)CCc1ncc(-c2ccccc2F)o1 | . | . | . | 6 | .
O=[N+]([O-])c1cc(CN2CCCCCC2)ccc1O | ? | -14 | 1 | 3 | -3
Cc1ccc(OCC(=O)c2ccc(Cl)s2)c([N+](=O)[O-])n1 | 9 | 14 | -56* | 24 | -8
COc1ccc(CN2CCC(C(=O)c3ccc(F)cc3)CC2)cc1 | -120* | -21 | -6 | -2 | 3
CC(Sc1nnc(-c2ccc3c(c2)OCO3)o1)C(=O)NC1CCCC1 (stereo not given) | . | . | . | -5 | .
CC(C)(C)c1ccc(C(=O)O/N=C(\N)c2ccccn2)cc1 | 5 | 2 | -4 | -3 | ?
O=C(NCc1cccnc1)/C(=C/c1ccc(-c2ccc(Cl)cc2)o1)S(=O)(=O)c1ccccc1 | ? | -46 | . | 1 | 3
CC(=O)c1ccc(NC(=O)CN2CCN(c3ncccn3)CC2)cc1 | -24 | 70* | 5 | -14 | 0
O=C(CCc1ncc(-c2c(F)cccc2F)o1)Nc1ccncc1 | . | . | . | -4 | .
COC(=O)c1[nH]c2cccc(OC)c2c1NC(=O)CCN1CCSCC1 | -21 | 1 | -2 | -6 | 1
CCCC(C)NC(=O)COC(=O)CCS(=O)(=O)c1ccc(C)cc1 (stereo not given) | . | . | . | -31* | .
